# Data: the supplement of paper PMC12282887
# ± gives the standard deviation of the averaged measurements.
# Test system: E. coli BW25113 marRABp lux reporter
# Experiment: promoter activity interaction Z-score (Lux/OD deviation from empty-vector control); higher = stronger promoter induction by the compound
# Protocol: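 E. coli BW25113 (wild type or ΔmarA/ΔsoxS/Δrob) carrying pTU175 luxCDABE promoter reporters was grown in LB in 384-well plates at 37°C with each of 94 compounds at 4 two-fold concentrations, in biological duplicates. Luminescence and OD600 were read every 30 min for 12 h and integrated as AUC over 8 h (0-8 h WT, 1-9 h mutants). Lux AUC was divided by OD AUC; the interaction score is the residual of a Huber robust fit of each promoter against the empty-vector control, then Z-transformed per promoter.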
smiles,measurement,setting,value
COc1c(N2C[C@@H]3CCCN[C@@H]3C2)c(F)cc2c(=O)c(C(=O)O)cn(C3CC3)c12 [Moxifloxacin],promoter activity interaction Z-score,"0.011 µg/ml, genetic background: wild type",0.044 ± 0.089
same,promoter activity interaction Z-score,"0.011 µg/ml, genetic background: ΔmarA",0.14 ± 0.15
same,promoter activity interaction Z-score,"0.011 µg/ml, genetic background: Δrob",-0.0981 ± 0.19
same,promoter activity interaction Z-score,"0.011 µg/ml, genetic background: ΔsoxS",0.00173 ± 0.15
same,promoter activity interaction Z-score,"0.022 µg/ml, genetic background: wild type",0.5 ± 0.56
same,promoter activity interaction Z-score,"0.022 µg/ml, genetic background: ΔmarA",1.62 ± 0.86
same,promoter activity interaction Z-score,"0.022 µg/ml, genetic background: Δrob",0.689 ± 0.17
same,promoter activity interaction Z-score,"0.022 µg/ml, genetic background: ΔsoxS",0.0296 ± 0.046
same,promoter activity interaction Z-score,"0.044 µg/ml, genetic background: wild type",4.34 ± 1.7
same,promoter activity interaction Z-score,"0.044 µg/ml, genetic background: ΔsoxS",2.52 ± 1.1
NC(=O)c1cc[n+](CC2=C(C(=O)[O-])N3C(=O)[C@@H](NC(=O)[C@@H](c4ccccc4)S(=O)(=O)O)[C@H]3SC2)cc1 [Cefsulodin],promoter activity interaction Z-score,"1.7 µg/ml, genetic background: wild type",0.0888 ± 0.07
same,promoter activity interaction Z-score,"1.7 µg/ml, genetic background: ΔmarA",-0.156 ± 0.32
same,promoter activity interaction Z-score,"1.7 µg/ml, genetic background: Δrob",-0.151 ± 0.05
same,promoter activity interaction Z-score,"1.7 µg/ml, genetic background: ΔsoxS",-0.273 ± 0.013
same,promoter activity interaction Z-score,"3.5 µg/ml, genetic background: wild type",0.026 ± 0.046
same,promoter activity interaction Z-score,"3.5 µg/ml, genetic background: ΔmarA",-0.154 ± 0.15
same,promoter activity interaction Z-score,"3.5 µg/ml, genetic background: Δrob",-0.188 ± 0.075
same,promoter activity interaction Z-score,"3.5 µg/ml, genetic background: ΔsoxS",-0.12 ± 0.063
same,promoter activity interaction Z-score,"6.9 µg/ml, genetic background: wild type",-0.199 ± 0.15
same,promoter activity interaction Z-score,"6.9 µg/ml, genetic background: ΔmarA",-0.257 ± 0.49
same,promoter activity interaction Z-score,"6.9 µg/ml, genetic background: Δrob",-0.271 ± 0.049
same,promoter activity interaction Z-score,"6.9 µg/ml, genetic background: ΔsoxS",-0.324 ± 0.025
same,promoter activity interaction Z-score,"13.9 µg/ml, genetic background: wild type",1.24 ± 1.6
same,promoter activity interaction Z-score,"13.9 µg/ml, genetic background: ΔmarA",0.729 ± 0.25
same,promoter activity interaction Z-score,"13.9 µg/ml, genetic background: Δrob",0.241 ± 0.029
same,promoter activity interaction Z-score,"13.9 µg/ml, genetic background: ΔsoxS",0.341 ± 0.012
CC(C)Cc1ccc(C(C)C(=O)O)cc1 (configuration not stated) [Ibuprofen],promoter activity interaction Z-score,"12.9 µg/ml, genetic background: wild type",0.196 ± 0.28
same,promoter activity interaction Z-score,"12.9 µg/ml, genetic background: ΔmarA",0.232 ± 0.58
same,promoter activity interaction Z-score,"12.9 µg/ml, genetic background: Δrob",0.124 ± 0.06
same,promoter activity interaction Z-score,"12.9 µg/ml, genetic background: ΔsoxS",0.193 ± 0.14
same,promoter activity interaction Z-score,"25.8 µg/ml, genetic background: wild type",0.212 ± 0.12
same,promoter activity interaction Z-score,"25.8 µg/ml, genetic background: ΔmarA",0.172 ± 0.49
same,promoter activity interaction Z-score,"25.8 µg/ml, genetic background: Δrob",0.0582 ± 0.32
same,promoter activity interaction Z-score,"25.8 µg/ml, genetic background: ΔsoxS",0.0302 ± 0.03
same,promoter activity interaction Z-score,"51.6 µg/ml, genetic background: wild type",0.119 ± 0.036
same,promoter activity interaction Z-score,"51.6 µg/ml, genetic background: ΔmarA",-0.396 ± 0.089
same,promoter activity interaction Z-score,"51.6 µg/ml, genetic background: Δrob",0.159 ± 0.17
same,promoter activity interaction Z-score,"51.6 µg/ml, genetic background: ΔsoxS",-0.0798 ± 0.073
same,promoter activity interaction Z-score,"103.1 µg/ml, genetic background: wild type",-0.239 ± 0.093
same,promoter activity interaction Z-score,"103.1 µg/ml, genetic background: ΔmarA",0.541 ± 0.8
same,promoter activity interaction Z-score,"103.1 µg/ml, genetic background: Δrob",0.0177 ± 0.01
same,promoter activity interaction Z-score,"103.1 µg/ml, genetic background: ΔsoxS",-0.0508 ± 0.43
